Assay outcomes (PubChem)
Bcl-xL primary – inhibitors of human Bcl-xL. GST-Bcl-xL / FITC-Bim BH3 peptide fluorescence polarization. inhibition, % at 10.9 µM. hit rate 0.7% among 320,000. AID 2129;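 active = inhibition above the mean of all tested compounds plus 3 SD, cutoff set per campaign, cut at about 30% in these data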;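 note: inhibitors lower millipolarization by displacing the labeled peptide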
GLD-1 RNA inh – GLD-1-TGE RNA interaction inhibition (C. elegans); purified GLD-1 + fluorescein TGE RNA, fluorescence polarization; Q17339; inhibition, % at 5.96 µM; hit rate 0.44% among 320,000;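 active = percent inhibition above a per-plate cutoff, the plate mean of test compounds plus 3 SD, cut at about 30% in these data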
Target sequence (Q17339 whole entry, looked up): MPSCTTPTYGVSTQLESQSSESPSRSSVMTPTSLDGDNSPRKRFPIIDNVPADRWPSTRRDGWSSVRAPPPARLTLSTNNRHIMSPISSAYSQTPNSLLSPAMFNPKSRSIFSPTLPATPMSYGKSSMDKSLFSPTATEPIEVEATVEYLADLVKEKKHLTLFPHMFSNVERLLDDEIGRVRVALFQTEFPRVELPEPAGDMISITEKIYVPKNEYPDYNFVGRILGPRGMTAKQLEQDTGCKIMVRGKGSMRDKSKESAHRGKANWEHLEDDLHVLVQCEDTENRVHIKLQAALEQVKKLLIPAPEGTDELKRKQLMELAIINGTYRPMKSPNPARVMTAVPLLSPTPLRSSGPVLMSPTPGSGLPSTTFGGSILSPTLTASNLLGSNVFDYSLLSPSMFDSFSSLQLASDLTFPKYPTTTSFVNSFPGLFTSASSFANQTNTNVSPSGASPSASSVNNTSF
EBV gp42 inh – EBV gp42 inhibition; Fluorescence polarization binding assay, mP read-out; AID 1085; Q1HVG2; inhibition, % (tested at 21.74 µM); hit rate 0.42% among 220,000; in the data active = inhibition above about 50%
MEX-5 binding – C. elegans MEX-5 TCR-2 RNA binding activity; Q9XUB2; MEX-5/FITC-TCR2 RNA binding, fluorescence polarization; hits give low values; activity score (negative = inhibition of binding), % at 10 µM; hit rate 0.38% among 300,000;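 active = inhibition past about -25% in most replicates, and total fluorescence under double the plate's negative control median, limit read from the data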
eLon inh – E. coli protease La inhibition. inhibition, % at 7.94 µM. hit rate 0.42% among 360,000. AID 602123. purified E. coli Lon protease, fluorescence polarization; in the data active = inhibition above about 13%, passing the limit was not always enough
MCL1-BIM inh – MCL1-BIM-BH3 interaction inhibition (human). hit rate 0.68% among 320,000. Q07820. GST-MCL1 / FITC-Bim-BH3 fluorescence polarization. inhibition, % at 10.9 µM;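 active = inhibition above the mean inhibition of all tested compounds plus 3 SD, set per campaign, cut at about 40% in these data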;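 note: higher means more loss of mP so more displacement of Bim peptide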
Large screens that a line does not name were inactive. Rows were chosen to be rich in hits. Some 1.5% of all compounds tested hit in one or more screens of this group.

COc1ccc(NC(=O)C[C@@H]2C(=O)N(c3ccc(OC)cc3)CC2(C)C)cc1	none (no result: Bcl-xL primary, GLD-1 RNA inh, EBV gp42 inh, MEX-5 binding, MCL1-BIM inh)
Cc1ccc(C(=O)Nc2nc(=O)n(C(=O)C3CC3)s2)cc1	none
Cc1ccc(NC(=S)N/N=C2\CC(C)(C)Oc3ccc(O)cc32)cc1	none
Fc1ccc(/C=N/NC2=Nc3cccc4cccc2c34)cc1	EBV gp42 inh 56.9
Cc1ccc2[nH]c(=O)c(C(c3nnnn3CC3CCCO3)N3CCCc4ccccc43)cc2c1 (stereo not drawn)	Bcl-xL primary 42
Cc1ccc(/C=C2/C(=O)c3ccc(C(=O)O)cc3C2=O)o1	MEX-5 binding -26.0 (no result: Bcl-xL primary, GLD-1 RNA inh, MCL1-BIM inh)
COc1ccc(CN2C(=O)CSC2c2ccccn2)cc1 (stereo not drawn)	none
O=C(Cn1nnc(-c2ccccc2)n1)N/N=C/c1cccc([N+](=O)[O-])c1	none
O=C(CCS(=O)(=O)c1ccccc1)Nc1ccc(-c2nc3ccccc3s2)c(O)c1	Bcl-xL primary 36
CCN1/C(=C/c2ccc3cc(C)ccc3[n+]2C)Sc2ccc3sccc3c21	EBV gp42 inh active (no result: Bcl-xL primary, GLD-1 RNA inh, MEX-5 binding, MCL1-BIM inh)
Cc1noc(/C=C/c2cccnc2)c1[N+](=O)[O-]	none (no result: EBV gp42 inh)
C(=N\NC1=Nc2cccc3cccc1c23)/c1ccccn1	none (no result: Bcl-xL primary, GLD-1 RNA inh, MCL1-BIM inh)
Cc1cc(C)c(Nc2cc(S(=O)(=O)O)c(N)c3c2C(=O)c2ccccc2C3=O)c(C)c1	Bcl-xL primary 31, MCL1-BIM inh 52 (no result: MEX-5 binding)
Cc1nc(CN2CCCCC2)cc(=O)[nH]1	none
CSC1=NSC2=NC(=O)/C(=C/c3coc4ccc(O)cc4c3=O)C(=N)N12	Bcl-xL primary 51.7, EBV gp42 inh 62.8, MEX-5 binding inconclusive
CCNc1ccc(S(=O)(=O)N2CCCCC2)cn1	none (no result: EBV gp42 inh, MEX-5 binding)
CC(=O)Nc1ccc(NC(=O)CSCCc2ccccn2)cc1	none
S=C(Nc1cccc(Cl)c1Cl)N1CCC2(CC1)OCCO2	none
CCc1c(Cl)nc(N)nc1Nc1ccccc1C	none (no result: Bcl-xL primary, GLD-1 RNA inh, EBV gp42 inh, MEX-5 binding, MCL1-BIM inh)
CCOC(=O)C1=C(C)OC(N)=C(C#N)C1c1cc2ccccc2nc1N1CCCCC1 (stereo not drawn)	Bcl-xL primary 31.2 (no result: eLon inh)
COCCN(Cc1ccc(OC)cc1)c1c(C)nc2ccc(C(=O)Nc3ccc(NC(C)=O)cc3)cn12	none (no result: Bcl-xL primary, GLD-1 RNA inh, EBV gp42 inh, MEX-5 binding, MCL1-BIM inh)
COn1c(-c2ccc(Cl)cc2)nc2ncccc21	none (no result: EBV gp42 inh)
O=C(CN1C(=O)COc2ccc(Cl)cc21)N1CCCCC1	none (no result: EBV gp42 inh)
CCc1ccc(/C=C2\Oc3c(ccc(O)c3CN3CCN(C)CC3)C2=O)cc1	Bcl-xL primary 42.0 (no result: MEX-5 binding)
O=C(N/N=C/c1ccccc1O)C(=O)Nc1ccccn1	none
COc1cc(/C=C2\SC(=O)N(c3cccc(Cl)c3)C2=O)cc([N+](=O)[O-])c1O	EBV gp42 inh 87 (no result: Bcl-xL primary, GLD-1 RNA inh, MEX-5 binding, MCL1-BIM inh)
Cn1c(C(=O)OC(C(=O)NCc2ccco2)c2ccncc2)cc2sccc21 (stereo not drawn)	none
CCOC(=O)c1ccccc1NC(=O)N[C@@H](C)C(=O)OC	none
O=C(NCCO)Nc1ccc2nc(-c3ccco3)c(-c3ccco3)nc2c1	Bcl-xL primary 135.7, GLD-1 RNA inh 77.9, MCL1-BIM inh 144.6 (no result: MEX-5 binding, eLon inh)
COc1cc(-c2cc(-c3ccc(O)cc3)nc(N)c2C#N)ccc1O	none
Cn1cc(S(=O)(=O)NC2CCCCCC2)c(=O)n(C)c1=O	none (no result: EBV gp42 inh)
Oc1ccc(C2=CSC3=NCCN23)cc1O	MEX-5 binding -30.3 (no result: EBV gp42 inh)
O=C1CCC/C(=N/NC(=O)c2sc3ccccc3c2Cl)C1	GLD-1 RNA inh 103, MEX-5 binding -27
Cc1ccc2c(c1)[C@H]1[C@H](CO2)[C@H](c2ccccc2)[C@]2(C)C(=O)N(Cc3ccc(Cl)cc3)CC(=O)N12	none (no result: EBV gp42 inh, MEX-5 binding)
COc1ccccc1NC(=S)NCc1ccc2c(c1)OCO2	none
CC1(OC(=O)c2cnc3ccccc3n2)C(=O)C=C2C=C(c3ccc(C#N)cc3)OC=C2C1=O (stereo not drawn)	GLD-1 RNA inh 47 (no result: EBV gp42 inh, eLon inh)
COC(=O)c1ccc(NC(=O)c2cccc(C)c2[N+](=O)[O-])cc1	none
COc1ccc(NC(=O)COC(=O)c2cc(C)oc2C)cc1OC	none (no result: EBV gp42 inh, MEX-5 binding)
Nc1c(C(=O)Nc2nccs2)sc2nc(-c3cccs3)cc(C(F)(F)F)c12	Bcl-xL primary 31
CC(C)N1C(=S)SC(C)(C)C1n1oc(=O)n(-c2cccc(Cl)c2)c1=O (stereo not drawn)	Bcl-xL primary 129
Oc1[nH]c2ccccc2c1N=Nc1ccccc1F	MEX-5 binding inconclusive
COc1ccccc1NC(=O)c1sc2nc(Cc3ccccc3)cc(C(F)(F)F)c2c1N	EBV gp42 inh 74, MEX-5 binding -143
CN(C)S(=O)(=O)c1ccc(N2CCOCC2)c(C(=O)NCc2ccc3c(c2)OCO3)c1	none (no result: EBV gp42 inh, MEX-5 binding)
CCN1C(=O)/C(=C2\SC(=S)N(NC(=O)c3ccccc3O)C2=O)c2ccccc21	MEX-5 binding -39.6
Nc1ccc2c3c(cccc13)CC2	Bcl-xL primary 38.4
NS(=O)(=O)c1ccc(-c2ccc(/C=C3\NC(=S)NC3=O)o2)cc1	MEX-5 binding -64.9 (no result: EBV gp42 inh)
CCCCOc1ccc(/C=C/C(=O)Nc2ccc([N+](=O)[O-])cc2C)cc1	none
COc1ccc(OCC(O)CNC(=O)c2ccc(Br)cc2)cc1 (stereo not drawn)	none
COc1cc(C(=O)NS(=O)(=O)c2ccccc2C)ccc1Cc1cn(C)c2ccc(NC(=O)OC3CCCC3)cc12	Bcl-xL primary 37 (no result: eLon inh)
